Sampled rows, rich in hits. Any-hit rate of the full collection: about 19%.
TGFb inhibitor: inhibitors of TGF-b signaling; HepG2 CAGA-GFP TGF-b/SMAD3 reporter, GFP fluorescence, 18 h; TGF-beta stimulated, 500 pg/mL final; Potency, µM (series often up to 46.1 µM), actives largely listed as inhibitors; actives 1.2% (n = 410,000); note: nearly all actives have a fitted effect of over 65% in size
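HEPG2 CAGA-GFP cells (1000/well, DMEM with 1% FBS) were pre-incubated 2 h at 37 degrees C, given compound by pin tool, then stimulated with TGF-beta at 500 pg/mL final for 18 h before per-cell GFP fluorescence imaging.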
ASM inhibitor: inhibitors of human secretory acid sphingomyelinase; P17405; placental ASM, HMU-PC fluorogenic substrate, 60 min; Potency, µM (doses to about 57.5 µM), hits mostly inhibitors; actives 0.006% (n = 340,000); AID 504937
Target sequence (P17405 47-631 limits assumed): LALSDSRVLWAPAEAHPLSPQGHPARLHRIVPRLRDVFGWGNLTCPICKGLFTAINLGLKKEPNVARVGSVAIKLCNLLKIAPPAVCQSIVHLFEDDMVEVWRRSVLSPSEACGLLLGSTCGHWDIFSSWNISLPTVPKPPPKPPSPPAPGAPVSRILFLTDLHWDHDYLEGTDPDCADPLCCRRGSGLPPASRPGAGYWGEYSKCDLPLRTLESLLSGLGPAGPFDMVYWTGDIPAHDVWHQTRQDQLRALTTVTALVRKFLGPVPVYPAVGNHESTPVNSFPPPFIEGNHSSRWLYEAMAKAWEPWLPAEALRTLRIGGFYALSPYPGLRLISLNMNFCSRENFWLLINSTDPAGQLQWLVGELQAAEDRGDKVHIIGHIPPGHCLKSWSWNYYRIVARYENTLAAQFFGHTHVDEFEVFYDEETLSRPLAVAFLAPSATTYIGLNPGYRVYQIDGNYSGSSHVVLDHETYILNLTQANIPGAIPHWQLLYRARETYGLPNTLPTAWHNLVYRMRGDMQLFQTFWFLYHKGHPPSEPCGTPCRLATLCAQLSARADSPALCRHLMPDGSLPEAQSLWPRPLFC
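Fluorescence read-out (Ex 386 nm, Em 447 nm) after stopping the reaction at pH 10. Enzyme: ASM from human placenta; substrate HMU-PC0, 9 uM final; 60 min, 37 °C. Compound preincubation 10 min, ambient temperature.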
HepG2 viability: counter-screen for TGF-b inhibitors: cytotoxicity in HepG2 cells. HepG2 CAGA-GFP viability, ATP luminescence, 18 h. actives 0.76% (n = 410,000). Potency, µM (titrated, usually from 46.1 µM), hits mostly cytotoxic
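CellTiter-Glo luminescence gave cytotoxicity after 18 hours at 37 degrees C. The cells were HepG2 CAGA-GFP in 1% FBS DMEM, stimulated with 500 pg/mL TGF-beta after compound addition. %Activity was normalised to no-cell wells (complete cell-killing) and DMSO (no toxicity), and curves were fitted and classified.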
TDP1 cell CPT: DT40-hTDP1 cell growth loss with CPT; chicken DT40 Tdp1-/-;hTDP1 cells + 20 nM CPT, ATP luminescence, 48 h; Potency, µM (titrated, usually from 46.2 µM), usual class: inhibitors; actives 12% (n = 420,000); AID 686979; note: nearly all actives have a fitted effect of over 55% in size
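Cell growth measured by CellTiter-Glo luminescence after a minimum 48 h, 37 C compound exposure with 20 nM CPT in Tdp1-knockout DT40 cells stably expressing hTDP1, seeded 400/well; qHTS titration format.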
IL-1B inflam inh: blocks inflammasome-driven IL-1 beta release | activity change, % at 57.5 µM | THP-1 LPS/ATP IL-1B secretion, AlphaLISA, 16 h; active compounds read low | AID 743279 | actives 4.7% (n = 360,000); in the data active = activity change below about -50%; inconclusive = mostly about -30% to -49%
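THP-1 cells pretreated 1 hr with compounds (up to 57.5 uM final), then stimulated with LPS (250 ng/mL final) plus ATP (1.25 mM final); secreted IL-1B measured by AlphaLISA after 16 hr, decreased signal indicating inhibition.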
TDP1 cell noCPT: qHTS for Inhibitors of human tyrosyl-DNA phosphodiesterase 1 (TDP1): qHTS in cells in absence of CPT | Potency, µM (series often up to 46.2 µM), usual class: inhibitors | DT40 Tdp1-/- hTDP1 cells, no CPT, ATP luminescence, 48 h | actives 15% (n = 420,000); note: nearly all actives have a fitted effect of over 55% in size
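Growth kinetics read by CellTiter-Glo luminescence after ≥48 hr at 37 °C. Cells: DT40 Tdp1-/- stably carrying human TDP1, 400 per well, compound exposure in the absence of CPT (DMSO vehicle).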
A number is an active result. Unless noted, calls come from the whole dose curve; as a rule, active = well fitted curve in the direction sought with a large enough effect; inconclusive = small, poorly fitted or top-dose-only effect, or another doubt; inactive = no such curve, though single readings can be large; an effect the other way counts as inactive or inconclusive.

COc1ccccc1/C=C1\C(=O)Nc2ccccc21 was read as TGFb inhibitor inconclusive, ASM inhibitor inactive, HepG2 viability inactive, TDP1 cell CPT inconclusive, IL-1B inflam inh inactive and TDP1 cell noCPT 21µM.
`Cc1ccc(/C=C/C(=O)c2ccccc(=O)c2O)cc1C` gave TGFb inhibitor 10µM, ASM inhibitor inactive, HepG2 viability inactive, TDP1 cell CPT 23µM, IL-1B inflam inh -81 and TDP1 cell noCPT 13µM.
C[C@H](CO)N1C[C@H](C)[C@H](CN(C)C(=O)CCC(F)(F)F)OCc2cnnn2CCCC1=O was read as TGFb inhibitor inactive, HepG2 viability inactive, TDP1 cell CPT inactive, IL-1B inflam inh inactive and TDP1 cell noCPT inactive.
For COc1ccc(C2/C=C\CN(C(=O)NC34CC5CC(CC(C5)C3)C4)CC(=O)N2Cc2ccc(F)cc2)cc1 (stereo unspecified) the results were TGFb inhibitor inconclusive, ASM inhibitor inactive, HepG2 viability inactive, TDP1 cell CPT 23.1µM, IL-1B inflam inh inactive and TDP1 cell noCPT inconclusive.
For CCOc1ccccc1NC(C)C(=O)Nc1cc(C(F)(F)F)ccc1N1CCOCC1 (stereo unspecified) the results were TGFb inhibitor inconclusive, ASM inhibitor inactive, HepG2 viability inactive, TDP1 cell CPT inconclusive, IL-1B inflam inh inactive and TDP1 cell noCPT 18µM.
Screening COC(=O)c1ccccc1NC(=O)Cn1c(=O)cc(C)c2c(C)nn(C)c21 returned TGFb inhibitor inconclusive, HepG2 viability inactive, TDP1 cell CPT inactive and TDP1 cell noCPT inconclusive.
`O=C(Cn1nnnc1CN1CCOCC1)N1CCC(c2cccc(Cl)c2)C1` (stereo unspecified) gave TGFb inhibitor inactive, ASM inhibitor inactive, HepG2 viability inactive, TDP1 cell CPT inactive, IL-1B inflam inh inactive and TDP1 cell noCPT inactive.
`CCOC(=O)c1c(NC(=O)CN2C(=O)NC3(CCCCC3)C2=O)sc(C)c1-c1ccc(C)cc1` gave TGFb inhibitor inconclusive, ASM inhibitor inactive, HepG2 viability inactive, TDP1 cell CPT 18.4µM, IL-1B inflam inh inactive and TDP1 cell noCPT 20.6µM.
For CCn1c(SCC(=O)Nc2ccc(Br)cn2)nnc1C1CC1 the results were TGFb inhibitor inactive, ASM inhibitor inactive, HepG2 viability inactive, TDP1 cell CPT inactive, IL-1B inflam inh inactive and TDP1 cell noCPT inactive.
`COc1ccc(/C=N/NC(=O)CNC(=O)COc2ccccc2)cc1` gave TGFb inhibitor inactive, ASM inhibitor inactive, HepG2 viability inactive, TDP1 cell CPT inactive, IL-1B inflam inh inactive and TDP1 cell noCPT inactive.
COc1cc(/C=C2\CCC(C)C3=C(c4cc(OC)c(OC)c(OC)c4)C(C#N)=C(N)OC32)cc(OC)c1OC (stereo unspecified) was read as TGFb inhibitor inactive, ASM inhibitor inconclusive, HepG2 viability inactive, TDP1 cell CPT 2.59µM, IL-1B inflam inh inactive and TDP1 cell noCPT 3.66µM.
O=C1c2cccc3cccc(c23)C(=O)N1c1ccc(O)cc1 was read as TGFb inhibitor inactive, ASM inhibitor inactive, HepG2 viability inactive, TDP1 cell CPT inactive, IL-1B inflam inh inactive and TDP1 cell noCPT inactive.
For CCN(CC)c1ccc(NC(=O)c2cccn2-c2nnc(N3CCCCC3)s2)c(C)c1 the results were TGFb inhibitor inconclusive, HepG2 viability inactive, TDP1 cell CPT 5.17µM and TDP1 cell noCPT 5.8µM.
For CC(C)c1cc(C(=O)NC2CCCc3c2cnn3-c2ccccc2F)no1 (stereo unspecified) the results were TGFb inhibitor inactive, ASM inhibitor inactive, HepG2 viability inactive, TDP1 cell CPT inconclusive, IL-1B inflam inh inactive and TDP1 cell noCPT inconclusive.
Screening CCOc1ccc(NC(=O)CSc2nc3ccccc3nc2N2CC(C)OC(C)C2)cc1 (stereo unspecified) returned TGFb inhibitor inactive, ASM inhibitor inactive, HepG2 viability inactive, TDP1 cell CPT 23.1µM, IL-1B inflam inh inactive and TDP1 cell noCPT 10.3µM.
For COc1ccc(-c2noc(CNC(=O)c3ccccc3Br)n2)cc1 the results were TGFb inhibitor inactive, HepG2 viability inactive, TDP1 cell CPT inactive and TDP1 cell noCPT inactive.
For C[C@@]12C(=O)OC(=O)[C@@]1(C)C1CCC2O1 the results were TDP1 cell CPT inactive and TDP1 cell noCPT inactive.
Screening CC(C)(C)NC(=O)C(c1ccnc2ccccc12)n1c(=O)c(-c2ccccc2)nc2ccccc21 (stereo unspecified) returned TDP1 cell CPT inactive, IL-1B inflam inh inactive and TDP1 cell noCPT inactive.
CCOC(=O)C(=Cc1ccc(-n2ccnc2)cc1)C(=O)OCC was read as TGFb inhibitor inconclusive, ASM inhibitor inactive, HepG2 viability inactive, TDP1 cell CPT 23µM, IL-1B inflam inh -93 and TDP1 cell noCPT 21µM.
O=S(=O)(c1ccc2ccccc2c1)n1nc(-c2ccco2)nc1NCc1ccc(F)cc1 was read as TGFb inhibitor inactive, HepG2 viability inactive, TDP1 cell CPT inactive and TDP1 cell noCPT inactive.
Screening CCOC(=O)Cc1c(C)[nH]n(-c2ccccc2)c1=O returned TGFb inhibitor inactive, ASM inhibitor inactive, HepG2 viability inactive, TDP1 cell CPT inactive, IL-1B inflam inh inconclusive and TDP1 cell noCPT inactive.
For Cc1nc(N2CCCCC2C)c2c(C)c(C(=O)Nc3cccc(C(F)(F)F)c3)sc2n1 (stereo unspecified) the results were TGFb inhibitor inconclusive, ASM inhibitor inactive, HepG2 viability inactive, TDP1 cell CPT inconclusive, IL-1B inflam inh -73 and TDP1 cell noCPT inconclusive.
`Cc1ccc(S(=O)(=O)c2c(C)nn(C(C)(C)C)c2OC(=O)c2ccc(Br)o2)cc1` gave TGFb inhibitor inconclusive, ASM inhibitor inactive, HepG2 viability inactive, TDP1 cell CPT inconclusive, IL-1B inflam inh -71.8 and TDP1 cell noCPT inconclusive.
`CCOC(=O)Cc1[nH]nc2c1C(c1ccsc1)C(C#N)=C(N)O2` (stereo unspecified) gave TGFb inhibitor inactive, ASM inhibitor inactive, HepG2 viability inactive, TDP1 cell CPT inconclusive, IL-1B inflam inh -65 and TDP1 cell noCPT inconclusive.
Screening COc1ccc(CC(=O)Nc2ccc(-c3nc4ccccc4s3)c(C)c2)cc1OC returned TGFb inhibitor inactive, HepG2 viability inactive, TDP1 cell CPT inconclusive and TDP1 cell noCPT 26µM.
Screening CC(=O)Nc1cc2c(cc1[N+](=O)[O-])-c1ccccc1C2O (stereo unspecified) returned TGFb inhibitor inactive, ASM inhibitor inactive, HepG2 viability inactive, TDP1 cell CPT inconclusive, IL-1B inflam inh inconclusive and TDP1 cell noCPT 11.6µM.
Screening COc1cc2c(cc1OC)C1Cc3ccc(OC)c(OC)c3CN1CC2 (stereo unspecified) returned TGFb inhibitor inactive, ASM inhibitor inactive, HepG2 viability inactive, TDP1 cell CPT inconclusive, IL-1B inflam inh inactive and TDP1 cell noCPT 7.3µM.
`COc1cccc(-n2cnnc2SCC(=O)NC2CC2)c1` gave TGFb inhibitor inactive, ASM inhibitor inactive, HepG2 viability inactive, TDP1 cell CPT inactive, IL-1B inflam inh inactive and TDP1 cell noCPT inactive.
For CCc1ccc2c(c1)C(=O)C(=O)N2CC(=O)Nc1ccc(NC(=O)c2ccccn2)cc1 the results were TGFb inhibitor inactive, ASM inhibitor inactive, HepG2 viability inactive, TDP1 cell CPT inconclusive, IL-1B inflam inh inactive and TDP1 cell noCPT inconclusive.

Source: PubChem
